Measured values reported in PubChem BioAssay (NCATS).
Results filed as inconclusive are left out. A number with no mark means an inactive call. Calls of active or inactive are those of the source. The call rests on the fitted dose curve; in most records, active means well fitted inhibition curve with a large enough effect; inconclusive means small, poorly fitted or top-dose-only effect; inactive means no such curve, though single readings can be large or run the other way.

Molecular target: Cytochrome P450 2C9 (Homo sapiens) (UniProt P11712)
Test: qHTS Assay for Inhibitors and Substrates of Cytochrome P450 2C9 (AID 883); further: nearly all actives have a fitted effect of over 60% in size
Conditions: recombinant CYP2C9, luciferin-H luminescence, 60 min; series mostly up to 57.1 µM; activity change, negative = inhibition: at the top concentration
Protocol: NIH Molecular Libraries Screening Centers Network [MLSCN] NIH Chemical Genomics Center [NCGC] MLSCN Grant: None NCGC Assay Overview: The P450 gene superfamily is involved in the metabolism and clearance of xenobiotics. This assay used human CYP2C9 to measure the hydroxylation of deoxyluciferin (Luciferin-H; P450 Glo-Buffer) to luciferin. The luciferin is then measured by luminescence after the addition of a luciferase detection reagent. Luciferin-H concentration in the assay was equal to its Michaelis constant KM for CYP2C9. Inhibitors and some substrates limit the production of luciferin, and decrease measured luminescence.
NCGC Assay Protocol Summary: Two uL of enzyme and substrate mix (final concentrations: 10nM CYP2C9, 100uM Luciferin-H, 25mM KPO4) were dispensed into a white, solid bottom 1536-well microtiter plate. 23nL of compound was transferred by a pin tool. The plate was incubated at 37C for 10 min. Two uL of an NADPH regeneration solution (Promega supplied reagent) was dispensed and the reaction was allowed to continue for 60 min at 37C. Then the reaction was stopped by reconstituted P450 Glo-Buffer. After another 20 min of incubation the plate was read on the ViewLux (Perkin Elmer) at 60 sec exposure and 2x2 binning. This protocol was carried out with Promega-Glo reagents and further information can be found at http://www.promega.com/tbs/tb325/tb325.pdf. Data were normalized to the to AC100 inhibition (57uM sulphaphenazole). Keywords: P450, CYP2C9, Luciferase, MLSMR, MLSCN, NIH Roadmap, qHTS, NCGC
On the % scale 0 is the no-effect control and ±100 the full control effect; potency means the concentration at half of the fitted maximal effect.

Chain of Cytochrome P450 2C9 (Homo sapiens) (P11712 whole entry, looked up): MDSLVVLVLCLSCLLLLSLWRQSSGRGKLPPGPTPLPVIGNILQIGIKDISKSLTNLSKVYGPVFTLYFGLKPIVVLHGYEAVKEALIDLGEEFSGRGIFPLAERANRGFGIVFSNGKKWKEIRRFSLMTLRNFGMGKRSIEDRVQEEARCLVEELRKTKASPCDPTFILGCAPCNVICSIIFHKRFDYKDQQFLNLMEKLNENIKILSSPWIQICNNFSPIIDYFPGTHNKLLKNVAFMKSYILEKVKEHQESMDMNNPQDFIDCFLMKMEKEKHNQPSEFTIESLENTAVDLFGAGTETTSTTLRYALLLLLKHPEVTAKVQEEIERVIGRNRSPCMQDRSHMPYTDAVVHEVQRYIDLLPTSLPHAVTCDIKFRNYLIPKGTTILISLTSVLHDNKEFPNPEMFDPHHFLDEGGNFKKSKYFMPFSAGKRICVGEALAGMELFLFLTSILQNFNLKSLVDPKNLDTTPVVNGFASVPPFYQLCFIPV

| SMILES | activity change, negative = inhibition | Potency |
| --- | --- | --- |
| CCN(CC)C(=O)N[C@H]1C[C@H]2c3cccc4[nH]cc(c34)C[C@@H]2N(C)C1 | 38.8% | – |
| C[C@H]1CC[C@]2(NC1)O[C@@H]1C[C@@H]3[C@@H]4CC=C5C[C@H](O)CC[C@@]5(C)[C@H]4CC[C@@]3(C)[C@H]1[C@@H]2C | 12.1% | – |
| CC[C@@]12CCCN3CC[C@@]4(c5ccc(OC)c(O)c5N(C(C)=O)[C@H]4CC1)[C@H]32 | -9.33% | – |
| CC(=O)c1c(O)c(C)c(O)c2c1OC1=CC(=O)[C@H](C(C)=O)C(=O)[C@]12C | – | 12.6 nM (active) |
| CO[C@@H](C)[C@](O)(C(=O)OC1=CCN2CC[C@H](O)[C@H]12)C(C)C | 17.5% | – |
| N[C@]1(C(=O)O)CC[C@@H](C(=O)O)C1 | -2.36% | – |
| COc1cc2c(cc1O)CCN[C@H]2C | -22.9% | – |
| O=[N+]([O-])c1ccc(S(=O)(=O)Cc2ccccc2)c([N+](=O)[O-])c1 | – | 3160 nM (active) |
| COc1ccc(C[C@@H]2NC[C@H](O)[C@H]2OC(C)=O)cc1 | -10.1% | – |
| O=C1C=CC(=O)c2c1ccc1c2ccc2ccccc21 | – | 1260 nM (active) |
| CC(C)[C@@]1(NC(=O)[C@@H]2C[C@H]3c4cccc5[nH]cc(c45)C[C@@H]3N(C)C2)O[C@@]2(O)[C@H]3CCCN3C(=O)[C@@H](Cc3ccccc3)N2C1=O | – | 1260 nM (active) |
| COCOc1ccc(Br)cc1C(=O)/C=C\c1ccc2c(c1)OCO2 | – | 2000 nM (active) |
| C=C[C@@H]1CN2CC[C@@H]1C[C@H]2[C@H](O)c1ccnc2ccccc12 | 10.9% | – |
| OC[C@H]1CCCN2CCCC[C@@H]12 | 12.5% | – |
| CC[C@H]1[C@@H]2C[C@@H]3[C@@H]4N(C)c5ccccc5[C@@]45C[C@@H]([C@H]2[C@@H]5O)N3[C@@H]1O | -4.11% | – |
| CCN1C[C@@]2(C)CC[C@H](O)[C@@]34[C@@H]5C[C@H]6[C@H](O)[C@@H]5[C@](O)(C[C@@H]6OC)[C@H](C[C@@H]23)[C@H]14 | -7.11% | – |
| C=C(C)[C@@H]1CN[C@H](C(=O)O)[C@H]1CC(=O)O | -4.63% | – |
| C[C@@H]1CCC/C=C\[C@H]2C[C@H](O)C[C@@H]2[C@H](O)/C=C\C(=O)O1 | 3.89% | – |
| C[C@@]12CC[C@H]3[C@@H](CCC4=CC(=O)CC[C@]43C)[C@H]1CCC2=O | -6.87% | – |
| CC[C@]1(O)C(=O)OCc2c1cc1n(c2=O)Cc2cc3ccccc3nc2-1 | 6.33% | – |

| SMILES | activity change, negative = inhibition | Potency |
| --- | --- | --- |
| CN1CCc2cc3c(cc2[C@@H]1[C@H]1OC(=O)c2c1ccc1c2OCO1)OCO3 | – | 3980 nM (active) |
| CC1=CC(=O)C2=C(C)C[C@H](O)[C@@H]3[C@@H](OC(=O)[C@H]3C)[C@H]12 | 12.7% | – |
| CN1[C@@H]2CC[C@H]1CC(O[C@@H](c1ccccc1)c1ccccc1N)C2 (stereo not given in full) | 31.6% | – |
| CN1CCc2nc(CO)c(CO)cc2C1 | 21.8% [at 11.4 µM] | – |
| CC1Cc2c(cnc3c2CN(C)CC3)CO1 (stereo not given) | 12.6% [at 11.4 µM] | – |
| C[C@H]1C(=O)O[C@H]2CCN3CC=C(COC(=O)[C@](C)(O)[C@@]1(C)O)[C@H]23 | 5.87% | – |
| COc1ccc2c(c1O)-c1c(OC)c(OC)cc3c1[C@@H](C2)N(C)CC3 | -7.96% | – |
| C[C@@H](CO)NC(=O)[C@H]1C=C2c3cccc4[nH]cc(c34)C[C@H]2N(C)C1 | -4.14% | – |
| CC[C@@H]1CN2CC[C@@H]1C[C@H]2[C@@H](O)c1ccnc2ccc(OC)cc12 | -8.7% | – |
| O=CN1C[C@H]2C[C@@H](C1)c1cccc(=O)n1C2 | 36.5% | – |
| C[C@@]12CC[C@@H]3c4ccc(O)cc4CC[C@H]3[C@H]1CC[C@H]2O | 48.6% [at 25.6 µM] | – |
| CN[C@@H](C)[C@@H](O)c1ccccc1 | – | 794 nM (active) |
| C/C=C1\C[C@H](C)[C@](O)(CO)C(=O)OCC2=CCN3CC[C@@H](OC1=O)[C@@H]23 | 24.2% | – |
| c1cc2cc(c1)C[n+]1ccc(c3ccccc31)NCc1ccc(cc1)CNc1cc[n+](c3ccccc13)C2 | – | 2510 nM (active) |
| O=c1c2ccccc2c2ccccc2c(=O)n1-c1cc2c3ccccc3ccc2c2ccccc12 | – | 316 nM (active) |
| COc1cc2c(cc1OC)-c1c(O)c(OC)cc3c1[C@@H](C2)N(C)CC3 | -18.1% | – |
| C=C(CC1(C(C)NP(=O)(c2ccccc2)c2ccccc2)CC1)c1ccccc1 (stereo not given) | – | 7940 nM (active) |
| O=C1C[C@H]2OCCC=C3CN4CC[C@@]56c7ccccc7N1[C@@H]5[C@H]2[C@H]3C[C@@H]46 | 0.0532% | – |
| C=C1C/C(=C\C)C(=O)O[C@@H]2CCN3CC=C(COC(=O)[C@]1(C)O)[C@H]23 | -3.06% | – |
| C[C@@]12CCC[C@](C)(C(=O)O)[C@@H]1CCc1ccc(O)cc12 | -33.1% | – |
